Source: PMC11006913
Numbering of substitutions follows the chain as printed.

Key:
Assay in all cases: PBM; 200 nM protein, PBS
Details in all cases: dsDNA, one strand shown
[1] = target: T1, PAX4 (Homo sapiens, UniProt O43316 9-242, R200K)
T1 sequence: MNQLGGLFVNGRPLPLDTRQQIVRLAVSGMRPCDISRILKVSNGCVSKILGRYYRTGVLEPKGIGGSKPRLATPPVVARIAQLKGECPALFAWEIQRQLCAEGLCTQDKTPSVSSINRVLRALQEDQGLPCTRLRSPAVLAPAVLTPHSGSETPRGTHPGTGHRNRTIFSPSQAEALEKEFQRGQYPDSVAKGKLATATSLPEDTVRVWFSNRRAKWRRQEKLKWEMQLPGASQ

[2] = target: T2, PAX4 (Homo sapiens, UniProt O43316 9-242)
T2 sequence: T1 sequence with K192R

[3] = target: ALX3 (Homo sapiens, UniProt O95076 139-225, N203Q)
ALX3 (Homo sapiens, UniProt O95076 139-225, N203Q), sequence (O95076 139-225 N203Q): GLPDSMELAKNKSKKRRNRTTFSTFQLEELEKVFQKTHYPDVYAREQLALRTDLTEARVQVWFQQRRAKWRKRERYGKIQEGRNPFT

[4] = target: T3, PAX4 (Homo sapiens, UniProt O43316 9-242, R200Q)
T3 sequence: T1 sequence with K192Q

[5] = target: T4, PAX4 (Homo sapiens, UniProt O43316 9-242, F177V)
T4 sequence: T1 sequence with F169V, K192R

[6] = target: MSX2 (Homo sapiens, UniProt P35548 130-214)
MSX2, sequence (P35548 130-214): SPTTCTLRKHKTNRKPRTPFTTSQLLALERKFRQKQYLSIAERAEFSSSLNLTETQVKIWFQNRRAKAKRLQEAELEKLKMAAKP

[7] = target: ALX3 (Homo sapiens, UniProt O95076 139-225)
ALX3 (Homo sapiens, UniProt O95076 139-225), sequence (O95076 139-225): as the sequence (O95076 139-225 N203Q) above, with Q65N counted along it

[8] = target: T5, PAX4 (Homo sapiens, UniProt O43316 9-242, F177Y)
T5 sequence: T1 sequence with F169Y, K192R

[9] = target: ALX3 (Homo sapiens, UniProt O95076 139-225, L168V)
ALX3 (Homo sapiens, UniProt O95076 139-225, L168V), sequence (O95076 139-225 L168V): as the sequence (O95076 139-225 N203Q) above, with L30V, Q65N counted along it

[10] = target: T6, PAX4 (Homo sapiens, UniProt O43316 9-242, R227W)
T6 sequence: T1 sequence with K192R, R219W

[11] = target: ALX3 (Homo sapiens, UniProt O95076 139-225, N203S)
ALX3 (Homo sapiens, UniProt O95076 139-225, N203S), sequence (O95076 139-225 N203S): as the sequence (O95076 139-225 N203Q) above, with Q65S counted along it

[12] = target: HOXA4 (Homo sapiens, UniProt Q00056 201-287, W262F)
HOXA4, sequence (Q00056 201-287 W262F): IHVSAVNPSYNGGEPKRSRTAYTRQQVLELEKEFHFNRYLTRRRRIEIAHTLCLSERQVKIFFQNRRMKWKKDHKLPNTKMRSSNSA

[13] = target: T7, VENTX (Homo sapiens, UniProt O95231 78-163, R121Q)
T7 sequence: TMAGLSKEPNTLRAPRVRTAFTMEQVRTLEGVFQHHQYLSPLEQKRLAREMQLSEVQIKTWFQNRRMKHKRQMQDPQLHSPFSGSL

[14] = target: T8, VENTX (Homo sapiens, UniProt O95231 78-163, Y115F)
T8 sequence: T7 sequence with Y38F, Q44R

[15] = target: HOXA7 (Homo sapiens, UniProt P31268 116-202)
HOXA7 (Homo sapiens, UniProt P31268 116-202), sequence (P31268 116-202): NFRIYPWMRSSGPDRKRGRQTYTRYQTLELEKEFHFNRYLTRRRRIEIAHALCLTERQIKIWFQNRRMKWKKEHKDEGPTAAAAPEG

[16] = target: HOXA7 (Homo sapiens, UniProt P31268 116-202, W177C)
HOXA7 (Homo sapiens, UniProt P31268 116-202, W177C), sequence (P31268 116-202 W177C): as the sequence (P31268 116-202) above, with W62C counted along it

## AATTAGCC
[1]
  binding signal: 11.5 upbm affinity estimate (log intensity, higher = more binding, comparable within an allelic series)
[2]
  binding signal: 12.1 upbm affinity estimate (log intensity, higher = more binding, comparable within an allelic series)
[3]
  binding signal: 8.15 upbm affinity estimate (log intensity, higher = more binding, comparable within an allelic series)
[4]
  binding signal: 11.7 upbm affinity estimate (log intensity, higher = more binding, comparable within an allelic series)
[5]
  binding signal: 10.1 upbm affinity estimate (log intensity, higher = more binding, comparable within an allelic series)
[6]
  binding signal: 13.3 upbm affinity estimate (log intensity, higher = more binding, comparable within an allelic series)
[7]
  binding signal: 12.3 upbm affinity estimate (log intensity, higher = more binding, comparable within an allelic series)
[8]
  binding signal: 10.5 upbm affinity estimate (log intensity, higher = more binding, comparable within an allelic series)
[9]
  binding signal: 9.65 upbm affinity estimate (log intensity, higher = more binding, comparable within an allelic series)
[10]
  binding signal: 10.6 upbm affinity estimate (log intensity, higher = more binding, comparable within an allelic series)
[11]
  binding signal: 8.23 upbm affinity estimate (log intensity, higher = more binding, comparable within an allelic series)

## AATTAAAT
[1]
  binding signal: 11.8 upbm affinity estimate (log intensity, higher = more binding, comparable within an allelic series)
[2]
  binding signal: 12.3 upbm affinity estimate (log intensity, higher = more binding, comparable within an allelic series)
[3]
  binding signal: 8.52 upbm affinity estimate (log intensity, higher = more binding, comparable within an allelic series)
[4]
  binding signal: 12.2 upbm affinity estimate (log intensity, higher = more binding, comparable within an allelic series)
[5]
  binding signal: 10.8 upbm affinity estimate (log intensity, higher = more binding, comparable within an allelic series)
[6]
  binding signal: 13.6 upbm affinity estimate (log intensity, higher = more binding, comparable within an allelic series)
[7]
  binding signal: 12.5 upbm affinity estimate (log intensity, higher = more binding, comparable within an allelic series)
[8]
  binding signal: 11.3 upbm affinity estimate (log intensity, higher = more binding, comparable within an allelic series)
[9]
  binding signal: 10.2 upbm affinity estimate (log intensity, higher = more binding, comparable within an allelic series)
[10]
  binding signal: 11.1 upbm affinity estimate (log intensity, higher = more binding, comparable within an allelic series)
[12]
  binding signal: 11.4 upbm affinity estimate (log intensity, higher = more binding, comparable within an allelic series)
[11]
  binding signal: 8.68 upbm affinity estimate (log intensity, higher = more binding, comparable within an allelic series)

## AACTAATT
[3]
  binding signal: 8.44 upbm affinity estimate (log intensity, higher = more binding, comparable within an allelic series)
[6]
  binding signal: 13.3 upbm affinity estimate (log intensity, higher = more binding, comparable within an allelic series)
[7]
  binding signal: 12.4 upbm affinity estimate (log intensity, higher = more binding, comparable within an allelic series)
[9]
  binding signal: 9.88 upbm affinity estimate (log intensity, higher = more binding, comparable within an allelic series)
[11]
  binding signal: 8.58 upbm affinity estimate (log intensity, higher = more binding, comparable within an allelic series)

## AATTAACG
[13]
  binding signal: 11.7 upbm affinity estimate (log intensity, higher = more binding, comparable within an allelic series)
[1]
  binding signal: 11.6 upbm affinity estimate (log intensity, higher = more binding, comparable within an allelic series)
[14]
  binding signal: 11.5 upbm affinity estimate (log intensity, higher = more binding, comparable within an allelic series)
[2]
  binding signal: 12.2 upbm affinity estimate (log intensity, higher = more binding, comparable within an allelic series)
[3]
  binding signal: 8.41 upbm affinity estimate (log intensity, higher = more binding, comparable within an allelic series)
[4]
  binding signal: 12 upbm affinity estimate (log intensity, higher = more binding, comparable within an allelic series)
[5]
  binding signal: 10.6 upbm affinity estimate (log intensity, higher = more binding, comparable within an allelic series)
[7]
  binding signal: 12.5 upbm affinity estimate (log intensity, higher = more binding, comparable within an allelic series)
[8]
  binding signal: 11 upbm affinity estimate (log intensity, higher = more binding, comparable within an allelic series)
[9]
  binding signal: 10.1 upbm affinity estimate (log intensity, higher = more binding, comparable within an allelic series)
[10]
  binding signal: 10.9 upbm affinity estimate (log intensity, higher = more binding, comparable within an allelic series)
[12]
  binding signal: 11.6 upbm affinity estimate (log intensity, higher = more binding, comparable within an allelic series)
[11]
  binding signal: 8.55 upbm affinity estimate (log intensity, higher = more binding, comparable within an allelic series)

## AATTAAGA
[1]
  binding signal: 11.6 upbm affinity estimate (log intensity, higher = more binding, comparable within an allelic series)
[2]
  binding signal: 12.2 upbm affinity estimate (log intensity, higher = more binding, comparable within an allelic series)
[3]
  binding signal: 8.44 upbm affinity estimate (log intensity, higher = more binding, comparable within an allelic series)
[4]
  binding signal: 11.9 upbm affinity estimate (log intensity, higher = more binding, comparable within an allelic series)
[5]
  binding signal: 10.5 upbm affinity estimate (log intensity, higher = more binding, comparable within an allelic series)
[7]
  binding signal: 12.4 upbm affinity estimate (log intensity, higher = more binding, comparable within an allelic series)
[8]
  binding signal: 10.9 upbm affinity estimate (log intensity, higher = more binding, comparable within an allelic series)
[9]
  binding signal: 9.95 upbm affinity estimate (log intensity, higher = more binding, comparable within an allelic series)
[10]
  binding signal: 10.8 upbm affinity estimate (log intensity, higher = more binding, comparable within an allelic series)
[12]
  binding signal: 11.6 upbm affinity estimate (log intensity, higher = more binding, comparable within an allelic series)
[11]
  binding signal: 8.55 upbm affinity estimate (log intensity, higher = more binding, comparable within an allelic series)

## CAATTACA
[6]
  binding signal: 13.7 upbm affinity estimate (log intensity, higher = more binding, comparable within an allelic series)

## CAATTACG
[6]
  binding signal: 13.7 upbm affinity estimate (log intensity, higher = more binding, comparable within an allelic series)
[12]
  binding signal: 10.9 upbm affinity estimate (log intensity, higher = more binding, comparable within an allelic series)

## CAATTATA
[15]
  binding signal: 11.4 upbm affinity estimate (log intensity, higher = more binding, comparable within an allelic series)
[3]
  binding signal: 8.6 upbm affinity estimate (log intensity, higher = more binding, comparable within an allelic series)
[6]
  binding signal: 14 upbm affinity estimate (log intensity, higher = more binding, comparable within an allelic series)
[7]
  binding signal: 12.5 upbm affinity estimate (log intensity, higher = more binding, comparable within an allelic series)
[9]
  binding signal: 10.2 upbm affinity estimate (log intensity, higher = more binding, comparable within an allelic series)
[16]
  binding signal: 8.95 upbm affinity estimate (log intensity, higher = more binding, comparable within an allelic series)
[11]
  binding signal: 8.66 upbm affinity estimate (log intensity, higher = more binding, comparable within an allelic series)
